Measurements as given in PubChem BioAssay AID1159567 (Broad Institute, 2015).
Hit rate of the full screen: of about 1,300 compounds, about 1,200 (92%) were called active. The set was probably picked from earlier hits. This is one part of the list. Potency and affinity values are given separately. Inconclusive results are not listed. The rule behind the calls is not given here.

Assay: P. falciparum Dd2 growth inhibitors, dose response, SYBR Green, cherry-picked samples (AID 1159567)
Conditions: Plasmodium falciparum Dd2 growth, SYBR Green fluorescence; series mostly up to 19.5 µM

outcome, inactive:
O=C(O)C[C@@H]1C[C@@H]2c3cc(NS(=O)(=O)c4ccccc4)ccc3O[C@@H]2[C@H](CO)O1, C[C@@H]1CN([C@@H](C)CO)C(=O)c2cc(NC(=O)C3CC3)ccc2O[C@H]1CN(C)CC1CCCCC1, CCC(=O)N[C@H]1C=C[C@H](CC(=O)NCC2CCCCC2)O[C@@H]1CO, C[C@H]1CN([C@@H](C)CO)C(=O)CCCn2cc(nn2)CO[C@@H]1CN(C)C(=O)Nc1ccc(N2CCCCC2)cc1, C[C@H]1CN([C@@H](C)CO)C(=O)CCCn2nncc2CO[C@H]1CN(C)C(=O)Nc1ccc(N2CCCCC2)cc1, COc1cccc(CNC(=O)[C@H]2[C@H](CO)[C@H]3Cn4c(cccc4=O)[C@@H]2N3C(=O)C2CCCC2)c1, O=C(c1cccnc1)N1CC2(C1)[C@@H](c1ccccc1)[C@@H](CO)N2C(=O)CC1CC1, COc1ccc(CNC(=O)C[C@H]2C=C[C@@H](NS(=O)(=O)c3cccc(OC)c3)[C@@H](CO)O2)cc1, C[C@H](O)C#Cc1cnc2c(c1)C(=O)N([C@@H](C)CO)C[C@@H](C)[C@@H](CN(C)C(=O)Cc1ccncc1)O2, O=C(Nc1ccccc1F)N1C[C@@H]2[C@H](c3ccccc31)[C@H](CO)N2C(=O)C1CCOCC1, O=C(Nc1ccc(F)cc1)N1C[C@H]2[C@@H](c3ccccc31)[C@@H](CO)N2Cc1cocn1, CN(C)CC#Cc1ccc([C@@H]2[C@H](CO)N3C(=O)CN(C(=O)Cc4cccnc4)C[C@@H]23)cc1, COc1ccc(CN(C)C[C@@H]2OCc3cn(nn3)CCCC(=O)N([C@H](C)CO)C[C@H]2C)cc1, C[C@@H]1CN([C@@H](C)CO)C(=O)c2c(c3ccccc3n2C)-c2ccccc2CO[C@H]1CN(C)Cc1ccc(Cl)c(Cl)c1, O=C1CN(Cc2ccc(F)cc2)C[C@@H]2[C@@H](c3ccc(Br)cc3)[C@H](CO)N12, Cc1noc(C)c1NC(=O)Nc1ccc2c(c1)C(=O)N([C@H](C)CO)C[C@@H](C)[C@@H](CN(C)S(C)(=O)=O)O2, COc1ccc2c3c([nH]c2c1)[C@@H](CO)N(C(C)=O)CC31CN(C(=O)CN2CCOCC2)C1, COCC(=O)N1CC2(C1)CN(C(=O)CN1CCOCC1)[C@@H](CO)c1c2c2ccc(OC)cc2n1C, CCCNC(=O)Nc1ccc2c(c1)C(=O)N(C)C[C@H](OC)[C@@H](C)CN(C(=O)C1CCOCC1)[C@@H](C)CO2, COCC(=O)Nc1ccc2c(c1)OC[C@@H](C)N(C(=O)NC(C)C)C[C@@H](C)[C@@H](OC)CN(C)C2=O, COc1ccccc1S(=O)(=O)N(C)C[C@H]1OCc2cn(nn2)CCCC(=O)N([C@@H](C)CO)C[C@@H]1C, CO[C@H]1CN(C)C(=O)c2ccc(NC(=O)CC(F)(F)F)cc2OC[C@@H](C)N(CC2CC2)C[C@H]1C, COc1ccc2c3c(n(C)c2c1)[C@H](CO)N(Cc1cccnc1)CC31CN(C(=O)NC(C)C)C1, N#C[C@H]1[C@@H](c2ccccc2-c2ccccc2F)[C@@H](CO)N1C(=O)C1CCOCC1, N#C[C@@H]1[C@@H](c2ccccc2-c2ccccc2F)[C@H](CO)N1C(=O)C1CC1, N#C[C@@H]1[C@H](c2ccccc2-c2ccccc2F)[C@H](CO)N1C(=O)C1CCOCC1, C[C@@H]1CN([C@H](C)CO)C(=O)c2cc(NC(=O)CCC(F)(F)F)ccc2O[C@H]1CN(C)C(=O)NC1CCCCC1, C[C@H](CO)N1C[C@H](C)[C@@H](CN(C)C(=O)CCCN(C)C)OCc2cnnn2CCCC1=O, O=C(C[C@@H]1C=C[C@@H](NC(=O)C2CCC2)[C@H](CO)O1)NC1CCC1, CN1C(=O)c2cc(NC(=O)c3ccc4c(c3)OCO4)ccc2OC[C@@H]2O[C@@H](CC(=O)O)CC[C@@H]21, CO[C@@H]1CN(C)C(=O)c2cc(NC(C)=O)ccc2OC[C@@H](C)N(C(=O)Cc2cccnc2)C[C@H]1C, COCC#Cc1ccc([C@H]2[C@H](CO)N3C(=O)CN(C(=O)CN4CCOCC4)C[C@@H]23)cc1, CN(C)CC(=O)Nc1ccc2c(c1)[C@@H]1C[C@H](CC(=O)N3CCOCC3)O[C@@H](CO)[C@@H]1O2, C[C@H]1CN([C@@H](C)CO)C(=O)Cc2cc(NC(=O)CCC(F)(F)F)ccc2O[C@H]1CN(C)S(C)(=O)=O, CN(C)C(=O)c1cccc(-c2ccccc2[C@@H]2[C@@H](C#N)N(C(=O)C3CC3)[C@H]2CO)c1, COCC(=O)N1[C@H](C#N)[C@@H](c2ccccc2-c2ccccc2)[C@H]1CO, COCC(=O)N1[C@@H](C#N)[C@H](c2ccccc2-c2ccccc2)[C@@H]1CO, CO[C@H]1CN(C)C(=O)c2ccc(NS(=O)(=O)CC(F)(F)F)cc2OC[C@H](C)N(C)C[C@@H]1C, CO[C@H]1CN(C)C(=O)c2cc(NS(=O)(=O)c3ccccc3C)ccc2OC[C@H](C)N(C)C[C@H]1C, O=C(C[C@H]1C=C[C@H](NC(=O)Cc2ccccn2)[C@H](CO)O1)NCCc1ccccc1, CCC(=O)N1[C@H](CO)[C@H](c2ccccc2)[C@@H]1CN(CC)C(=O)c1cccc(F)c1, CCCNC(=O)Nc1ccc2c(c1)C(=O)N(C)C[C@@H](OC)[C@H](C)CN(C(=O)C1CCOCC1)[C@@H](C)CO2, CCCNC(=O)Nc1ccc2c(c1)C(=O)N(C)C[C@H](OC)[C@@H](C)CN(C(=O)C1CCOCC1)[C@H](C)CO2, COCC(=O)N1[C@H](C#N)[C@@H](c2ccccc2C2=CCCC2)[C@@H]1CO, CO[C@H]1CN(C)C(=O)c2cc(NC(C)=O)ccc2OC[C@H](C)N(Cc2ccncc2)C[C@H]1C, CO[C@H]1CN(C)C(=O)c2cc(NC(C)=O)ccc2OC[C@H](C)N(Cc2ccncc2)C[C@@H]1C
